Source: PubChem BioAssay AID1159580 (chemical genetic matrix, 2015)
Several values for one entry are separate records, joined by “and”; a condition that tells them apart may be missing. Equal entries are not always repeated. In all, about 5,500 compounds went through this assay and about 2,000 (36%) were called active. Another 18% or so got no clear call; they are omitted. Rule as the data show it: active = normalized growth mostly below about 0.91 (no sharp cut-off); inconclusive = no clear call, values can overlap the other calls; inactive = mostly above about 0.92. The list shows a part of the results.

Assay: chemical genetic growth profiling, strain panel (AID 1159580);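 also: tested at 20 µM; growth read once vehicle control cultures reached saturation at 30 °C; 1 = growth at the plate median or of vehicle wells; lower values mean less growth of the strain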
Conditions: S. cerevisiae deletion strains, growth OD

Measured: normalized growth

CO[C@H]1C[C@H](O[C@H]2[C@H](C)[C@@H](OC3O[C@H](C)C[C@H](N(C)C)[C@H]3O)[C@@H](C)C[C@]3(CO3)C(=O)[C@H](C)[C@@H](O)[C@@H](C)[C@@H](C)OC(=O)[C@@H]2C)O[C@@H](C)[C@@H]1O (some centres not stated)
inactive: locus YAL013W, strain DEP1, hits give low values 1.01 | locus YAL021C, strain ccr4, hits give low values 1.03 | locus YAL026C, strain drs2, hits give low values 0.991 | locus YAL030W, strain snc1, hits give low values 1.01 | locus YBL061C, strain skt5, hits give low values 1 | locus YBR009C, strain hhf1, hits give low values 0.96 | locus YBR021W, strain FUR4, hits give low values 0.994 | locus YBR023C, strain chs3, hits give low values 1.02 | locus YBR171W, strain sec66, hits give low values 0.996 | locus YBR229C, strain ROT2, hits give low values 1.02 | locus YBR231C, strain swc5, hits give low values 1.02 | locus YBR279W, strain paf1, hits give low values 1.01 | locus YCL011C, strain gbp2, hits give low values 0.998 | locus YCL016C, strain dcc1, hits give low values 1.02 | locus YCL029C, strain bik1, hits give low values 1 | locus YCL061C, strain MRC1, hits give low values 1.02 | locus YCL069W, strain vba3, hits give low values 1 | locus YCR088W, strain abp1, hits give low values 1.01 | locus YDL005C, strain med2, hits give low values 1.02 | locus YDL035C, strain GPR1, hits give low values 1.01 | locus YDL040C, strain nat1, hits give low values 1.01 | locus YDL074C, strain BRE1, hits give low values 1.02 | locus YDL101C, strain DUN1, hits give low values 1.02 | locus YDL134C, strain PPH21, hits give low values 1.01 | locus YDL185W, strain tfp1, hits give low values 1.01 | locus YDL192W, strain arf1, hits give low values 1.01 | locus YDR001C, strain nth1, hits give low values 1 | locus YDR069C, strain doa4, hits give low values 1.03 | locus YDR101C, strain arx1, hits give low values 1 | locus YDR137W, strain rgp1, hits give low values 0.998 | locus YDR150W, strain NUM1, hits give low values 1 | locus YDR159W, strain sac3, hits give low values 0.994 | locus YDR162C, strain NBP2, hits give low values 1.01 | locus YDR195W, strain ref2 1.01 | locus YDR297W, strain sur2, hits give low values 1.01 | locus YDR318W, strain mcm21, hits give low values 1.01 | locus YDR334W, strain swr1, hits give low values 0.995 | locus YDR335W, strain msn5, hits give low values 0.998 | locus YDR388W, hits give low values 0.991 | locus YDR392W, strain spt3, hits give low values 0.945 | locus YDR502C, strain sam2, hits give low values 1.02 | locus YEL003W, strain gim4, hits give low values 0.987 | locus YEL037C, strain rad23, hits give low values 0.994 | locus YEL061C, strain CIN8 (second series), hits give low values 0.999 | locus YEL061C, strain CIN8, hits give low values 1 | locus YER015W, strain faa2, hits give low values 0.992 | locus YER016W, strain bim1, hits give low values 1.02 | locus YER110C, hits give low values 0.986 | locus YER111C, strain swi4, hits give low values 1 | locus YER155C, strain BEM2 (second series), hits give low values 1.02 | locus YER155C, strain BEM2, hits give low values 1 | locus YER167W, strain BCK2, hits give low values 1.01 | locus YFR010W, strain ubp6, hits give low values 0.988 | locus YGL078C, strain dbp3, hits give low values 1 | locus YGL086W, strain mad1, hits give low values 0.995 | locus YGL167C, strain pmr1, hits give low values 0.994 | locus YGL173C, strain kem1, hits give low values 1 | locus YGL227W, strain vid30, hits give low values 1.02 | locus YGL240W, strain doc1, hits give low values 1.03 | locus YGL248W, strain PDE1, hits give low values 1.02 | locus YGL253W, strain hxk2, hits give low values 1.02 | locus YGR078C, strain PAC10, hits give low values 1.02 | locus YGR135W, strain pre9, hits give low values 1.01 | locus YGR229C, strain SMI1, hits give low values 1.03 | locus YGR252W, strain gcn5, hits give low values 1.14 | locus YHR013C, strain ard1, hits give low values 1.02 | locus YHR027C, strain rpn1, hits give low values 0.999 | locus YHR030C, strain SLT2, hits give low values 1.01 | locus YHR079C, strain IRE1 (second series), hits give low values 0.989 | locus YHR079C, strain IRE1, hits give low values 1.01 | locus YHR094C, strain hxt1, hits give low values 0.98 | locus YHR129C, strain ARP1, hits give low values 0.998 | locus YHR142W, strain chs7, hits give low values 0.972 | locus YHR200W, strain rpn10, hits give low values 1.01 | locus YIL066C, strain RNR3, hits give low values 1.02 | locus YIL073C, strain SPO22, hits give low values 1.05 | locus YIL125W, strain kgd1, hits give low values 1 | locus YIR030C, strain dcg1, hits give low values 0.993 | locus YJL092W, strain hpr5, hits give low values 1.01 | locus YJL095W, strain BCK1 (second series), hits give low values 1.01 | locus YJL095W, strain BCK1, hits give low values 1.03 and 0.995 | locus YJL115W, strain asf1, hits give low values 0.991 | locus YJL129C, strain trk1, hits give low values 1 | locus YJL134W, strain LCB3, hits give low values 1 | locus YJL154C, strain vps35, hits give low values 1 | locus YJL164C, strain tpk1, hits give low values 0.982 | locus YJL166W, strain qcr8, hits give low values 1.03 | locus YJL168C, strain set2, hits give low values 0.987 | locus YJL187C, strain SWE1 (second series), hits give low values 1.02 | locus YJL187C, strain SWE1, hits give low values 1 | locus YJR043C, strain POL32, hits give low values 1.02 | locus YJR066W, strain TOR1, hits give low values 0.981
